Test results: PubChem BioAssay AID489036 (National Center for Advancing Translational Sciences (NCATS), 2010)
Where “and” joins values, the source holds several entries; their conditions need not be identical. Identical values can stand only once. Inconclusive results are not listed. A call without a number means that no potency is given here. Calls of active or inactive are those of the source. Calls come from the whole dose curve; as a rule, active = well fitted inhibition curve with a large enough effect; inconclusive = small, poorly fitted or top-dose-only effect, or effect the other way; inactive = flat fitted curve, though single readings scatter.

Assay: VP16 selectivity assay for inhibitors of ROR gamma transcriptional activity
Details: Drosophila Schneider Gal4-VP16 UAS-luciferase reporter, 20 h; series mostly up to 92.2 µM
In short: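 Luciferase luminescence read after 20 hr induction with 700 uM (final) copper sulfate at ambient temperature, following 1 hr compound pretreatment. Counter-screen uses Schneider cells carrying metallothionein-driven Gal4 DBD–VP16 and a UAS-Photinus luciferase reporter.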

Row | SMILES | Potency
1 | C[C@H]1O[C@@H](O[C@H]2[C@@H](O)C[C@@H](O[C@H]3[C@@H](O)C[C@H](O[C@H]4CC[C@@]5(C)[C@H](CC[C@@H]6[C@@H]5CC[C@]5(C)[C@@H](C7=CC(=O)OC7)CC[C@]65O)C4)O[C@@H]3C)O[C@@H]2C)C[C@H](O)[C@@H]1O | inactive
2 | CC(C)(C)c1ccc([S+](=O)([O-])Nc2ccccc2C(O)(C(F)(F)F)C(F)(F)F)cc1 | 11.5 µM (active)
3 | COc1cc(O)c(C(CC(=O)N2CCCC(C)C2)c2ccc3c(c2)OCO3)c(OC)c1 (centres undefined) | inactive
4 | COc1cc(O)c(C(CC(=O)N2CCCC(C)C2)c2cccc3ccccc23)c(OC)c1 (centres undefined) | inactive
5 | Cc1ccc(-c2cn(-c3ccccc3)c3[n+]2CCCS3)cc1 | 10.2 µM (active)
6 | COc1ccc(C(CC(=O)N2CCCC(C)C2)c2ccccc2)cc1 (centres undefined) | inactive
7 | CCNC(=O)CCc1nc(-c2ccc(C(C)(C)C)cc2)no1 | 5.75 µM (active)
8 | COc1cc(O)c(C(CC(=O)N2CC(C)CC(C)C2)c2ccc(O)cc2)c(OC)c1 (centres undefined) | inactive
9 | COc1ccc(C(=O)Nc2cc(-c3ccc(C)cc3)no2)cc1 | inactive
10 | COc1cc(O)c(C(CC(=O)N2CC(C)OC(C)C2)c2ccc3c(c2)OCO3)c(OC)c1 (centres undefined) | inactive
11 | COc1cc(O)c(C(CC(=O)N2CCc3ccccc32)c2ccc3c(c2)OCO3)c(OC)c1 (centres undefined) | inactive
12 | COc1cc(O)c(C(CC(=O)N2CCC(C)CC2)c2ccc(OC)c(OC)c2)c(OC)c1 (centres undefined) | inactive
13 | CCOC(=O)Cn1c(CN2CCc3ccccc3C2)nc2c1c(=O)n(C)c(=O)n2C | 5.12 µM (active)
14 | COc1cc(O)c(C(CC(=O)N2CC(C)NC(C)C2)c2ccc3c(c2)OCO3)c(OC)c1 (centres undefined) | inactive
15 | COc1cc(O)c(C(CC(=O)N2CCCC(CO)C2)c2ccc3c(c2)OCO3)c(OC)c1 (centres undefined) | inactive
16 | COc1cc(O)c(C(CC(=O)N2CCCC(C)C2)c2ccc(-c3ccccc3)cc2)c(OC)c1 (centres undefined) | inactive
17 | COc1cc(O)c(C(CC(=O)N2CCCC(C)C2)c2ccccc2)c(OC)c1 (centres undefined) | inactive
18 | O=C(CCCN1C(=O)/C(=C/c2ccccc2Cl)SC1=S)Nc1cccnc1 | 28.8 µM (active)
19 | COc1cc(O)c(C(CC(=O)N2CCCC2)c2ccc3c(c2)OCO3)c(OC)c1 (centres undefined) | inactive
20 | CCOc1cccc(-c2cc(-c3n[nH]c(=S)n3CC)c3ccccc3n2)c1 | 2.29 µM (active) and 4.07 µM (active)
21 | COc1ccc(-c2nnc(-c3ccc(N(C)C)cc3)o2)cc1 | inactive
22 | COc1cc(O)c(C(CC(=O)N2C[C@H](C)C[C@H](C)C2)c2ccc3c(c2)OCO3)c(OC)c1 (some centres undefined) | inactive
23 | COc1cc(O)c(C(CC(=O)N(Cc2ccccc2)Cc2ccccc2)c2ccc3c(c2)OCO3)c(OC)c1 (centres undefined) | inactive
24 | COc1cc(O)c(C(CC(=O)N2CCC[C@@H](C)C2)c2ccc3c(c2)OCO3)c(OC)c1 (some centres undefined) | inactive
25 | CC(C)[C@H](NC(=O)C1CCN(C(=O)[C@@H]2CCCN2C(=O)OC(C)(C)C)CC1)C(=O)NCc1ccc(F)cc1 | inactive
26 | COC(=O)c1ccc(OCC(=O)c2ccc(O)cc2O)cc1 | 2.04 µM (active)
27 | COc1ccc2nc(NNC(=O)COc3ccccc3)sc2c1 | 6.45 µM (active)
28 | CCC(=O)C1CCCN(C(=O)CC(c2ccc3c(c2)OCO3)c2c(O)cc(OC)cc2OC)C1 (centres undefined) | inactive
29 | CC1CCCN(C(=O)CC(c2ccc3c(c2)OCO3)c2ccc(O)cc2O)C1 (centres undefined) | inactive
